# Screening data (PubChem)
# Rab9 promoter act: activators of Rab9 promoter. Huh7 Rab9 promoter-luciferase reporter, luminescence, 24 h. Potency, µM (titrated, usually from 9.22 µM), inactives show at the highest dose activation, negative = inhibition, actives largely listed as activators. actives 2.8% (n = 320,000). AID 485297; note: % of control where 0% means no effect; nearly all actives have a fitted effect of over 60% in size
#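 Luminescence read-out: Huh7 cells stably expressing Rab9-luciferase, treated 24 h with compound at 37 °C, then lysed with luciferase reagent for 10 min at ambient before reading.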
# KinaseGlo FLuc: counter-screen: inhibitors of Kinase-Glo firefly luciferase; actives 0.28% (n = 200,000); Potency, µM (series often up to 38.3 µM), inactives show top-dose activity change, negative = inhibition, usual class: inhibitors; AID 1379; Kinase-Glo luciferase, ATP luminescence, 8 min; note: % is set by controls: 0 for no effect and ±100 for the full control effect; nearly all actives have a fitted effect of over 60% in size
#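 Compound is pinned into ATP-containing buffer (10 uM ATP, imidazole pH 7.2, 7 mM MgCl2). Kinase-Glo luciferase reagent is then added. Light output is recorded following an 8-min room-temperature incubation.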
# NPC1 prom act: activators of NPC1 promoter | Huh7 NPC1 promoter luciferase reporter, 24 h | Potency, µM (titrated, usually from 9.22 µM), for the others: at the top dose activation, most hits filed as activators | actives 2.4% (n = 320,000); note: % of control where 0% means no effect; nearly all actives have a fitted effect of over 60% in size
#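 Luminescence read-out of NPC1 promoter-driven luciferase in stably transfected Huh7 cells; compounds delivered in DMSO and left 24 h at 37C, 5% CO2, qHTS titration format.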
# ELG1 genotox: inducers of genotoxicity in HEK293T ELG1-luciferase cells; HEK293T ELG1-luciferase reporter, luminescence, 16 h; Potency, µM (top dose mostly 46 µM), without a hit: at the highest dose activity change, positive = activation, actives largely listed as activators; actives 1.3% (n = 330,000); note: % of control where 0% means no effect; nearly all actives have a fitted effect of over 60% in size
#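 After overnight (16 hr) compound treatment at 37 °C, ELG1-luciferase HEK293T cells were lysed with ONE-Glo; luminescence quantified 30 min later at room temperature.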
# FLuc counter: inhibits or activates purified firefly luciferase, miR-21 counter-screen | Potency, µM (titrated, usually from 57.5 µM), inactives show at the top dose activity change, negative = inhibition, actives largely listed as inhibitors | P08659 | actives 6.9% (n = 360,000) | purified FLuc, Km substrates, luminescence inhibition;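 note: plate controls were vehicle for no effect and reference inhibitor for full effect; nearly all actives have a fitted effect of over 55% in size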
# Target sequence (P08659 whole entry, looked up): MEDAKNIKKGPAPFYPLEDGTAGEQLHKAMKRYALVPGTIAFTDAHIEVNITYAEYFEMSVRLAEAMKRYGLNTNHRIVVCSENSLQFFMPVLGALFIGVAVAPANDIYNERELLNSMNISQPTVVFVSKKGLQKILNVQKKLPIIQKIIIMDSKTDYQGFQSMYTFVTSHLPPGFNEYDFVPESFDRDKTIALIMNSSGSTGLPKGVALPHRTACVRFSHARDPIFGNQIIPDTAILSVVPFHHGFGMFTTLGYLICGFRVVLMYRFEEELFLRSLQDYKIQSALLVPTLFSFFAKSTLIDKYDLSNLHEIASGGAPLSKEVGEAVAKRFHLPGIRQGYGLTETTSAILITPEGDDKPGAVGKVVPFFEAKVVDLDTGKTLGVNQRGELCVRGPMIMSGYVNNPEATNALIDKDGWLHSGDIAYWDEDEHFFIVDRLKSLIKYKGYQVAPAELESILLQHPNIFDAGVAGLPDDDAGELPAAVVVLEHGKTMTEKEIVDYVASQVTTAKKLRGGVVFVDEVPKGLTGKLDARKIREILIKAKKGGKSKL
#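 Purified P. pyralis luciferase, 10 nM final, with Km-level 10 uM D-luciferin and 10 uM ATP in 50 mM Tris acetate pH 7.5, 10 mM Mg acetate, 0.01% Tween-20, 0.05% BSA; 6-point qHTS titration about 60 µM downward; luminescence read.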
# SMN2 splice up: increases expression of the SMN2 splice variant. Potency, µM (highest dose often 46.1 µM), for inactives: top-dose activity change, positive = activation, actives largely listed as activators. actives 2.8% (n = 210,000). AID 1458. HEK293 SMN2-luciferase splicing reporter, luminescence, 30-36 h; note: % of control where 0% means no effect; nearly all actives have a fitted effect of over 55% in size
#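 HEK293 cells carry an SMN2 minigene-luciferase reporter in which exon 7 inclusion puts luciferase in frame. Cells were seeded at 2000 cells/well, attached for 10-12 hours, then exposed to compounds for 30-36 hours at 37C before ONE-Glo luminescence.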
# * marks the source's active call; other numbers are inactive results; ? = inconclusive; / = not tested or not shown; [ ] = dose if it differs, or a comment. Only some compounds are listed: those with a hit (about 7.5% of all), similar ones and a draw of the others. Calls come from the whole dose curve; as a rule, active = well fitted curve in the direction sought with a large enough effect; inconclusive = small, poorly fitted or top-dose-only effect, or another doubt; inactive = no such curve, though single readings can be large; an effect the other way counts as inactive or inconclusive. Potency is the fitted concentration of half-maximal effect.
SMILES,Rab9 promoter act,KinaseGlo FLuc,NPC1 prom act,ELG1 genotox,FLuc counter,SMN2 splice up
O=c1c2ccccc2cnn1CCOc1ccccc1,0.1µM*,8.91µM*,0.0891µM*,?,0.301µM*,/
CCOC(=O)C1(Cc2cccc(OC)c2)CCCN(C(=O)CCN2CCCO2)C1 (configuration not stated),3.16µM*,/,3.55µM*,23.1µM*,15.1µM*,/
O=C(NCCC1CCCCN1S(=O)(=O)c1ccc(F)cc1)C(=O)NCC1CCCO1 (configuration not stated),-3.9%,/,-2.3%,3.0%,5.3%,/
Cc1cc(C(=O)Nc2ccccc2C(=O)O)c(C)o1,1.2%,/,-1.8%,2.7%,23.9µM*,/
CCCOC(=O)CSc1nnc(-c2ccccc2)o1,/,/,/,/,-10.5%,/
CN(C)CCNC(=O)c1ccc(Cn2c(SCc3ccc(F)cc3)nc3cccnc32)cc1,/,/,/,/,6.01µM*,/
Cc1ccc(/C=N/NC(=O)c2ccc(Br)o2)s1,?,-6.4%,?,?,?,15.8µM*
Cc1cccc(NC(=O)CNC(=O)CSc2nc(N)cc(N)n2)c1C,0.0%,/,-3.9%,1.2%,1.3%,/
Cc1ccc(SCCC(=O)N2CCC(C(N)=O)CC2)cc1,11.0%,/,14.0%,?,-8.1%,/
Cn1c(Cc2cccs2)nnc1SCC(=O)Nc1ccc(F)cc1F,-3.4%,/,-0.9%,1.2%,3.1%,/
CCCCN(C(=O)CSc1n[nH]c(-c2ccc(C)cc2)n1)c1c(N)n(CCCC)c(=O)[nH]c1=O,-3.5%,/,-1.3%,?,8.49µM*,/
CCOc1ccc(S(=O)(=O)N2CCCCC2)cc1NC(=O)CC1OC(=O)c2ccccc21 (configuration not stated),0.8%,/,0.0%,4.2%,4.9%,/
Cc1csc2nc(NC(=O)c3ccccc3)sc(=O)c12,17.5%,/,0.2%,?,4.26µM*,/
CCc1noc(C)c1C(=O)Nc1nnc(C(CC)CC)s1,-5.7%,/,-5.0%,-0.6%,2.7%,/
CC(C)c1ccc(OCc2ccc(C(=O)O)o2)cc1,?,/,?,?,0.426µM*,/
COC(=O)[C@@H]1C[C@H]2CC[C@H](O)C[C@H]2N1Cc1ccc(-c2ccccc2)cc1,-8.0%,-3.6%,-2.6%,-0.4%,2.8%,-26.6%
CCCCc1nc2c(c3c1C[C@H](C)OC3)CN(C(=O)N[C@H](C(=O)OC)C(C)C)CC2,/,-1.0%[7.66 µM],/,/,/,-8.0%[9.22 µM]
O=C(CS(=O)(=O)c1ccccc1)c1ccc2c(c1)OCCO2,2.82µM*,10µM*,2.82µM*,?,6.01µM*,-11.0%
O=C(Nc1ccccc1)c1cccc(N2CCCC2=O)c1,?,-4.1%,?,10.3µM*,?,?
CCOC(=O)c1oc2ccc(S(=O)(=O)Nc3ccc4c(c3)n(C)c(=O)n4C)cc2c1C,-27.5%,-2.0%,-11.4%,9.2%,-2.4%,-89.0%
COc1ccc(NC(=O)Nc2ccccc2C(N)=O)cc1OC,/,?,/,/,19µM*,-7.9%
COC(=O)c1ccc(NC(=O)c2ccc3nc(C)sc3c2)cc1,0.708µM*,/,0.794µM*,?,-11.9%,/
Cc1cccnc1NC1(C(F)(F)F)N=C(c2ccccc2)NC1=O (configuration not stated),12.8%,-1.5%,-3.3%,0.2%,0.7%,-17.0%
NC(=O)[C@H]1CC2(CC(c3cccc(NC(=O)COc4ccc(Cl)cc4)c3)=NO2)CN1C(=O)C(c1ccccc1)c1ccccc1 (some centres not stated),-14.6%,/,-7.6%,-9.1%,?,/
ONC(=Nc1cccc(C(F)(F)F)c1)c1cccnc1,-0.5%,/,1.7%,1.2%,-1.6%,/
SMILES,Rab9 promoter act,KinaseGlo FLuc,NPC1 prom act,ELG1 genotox,FLuc counter,SMN2 splice up
COc1ccc(/C=C/C(=O)Nc2cccc(S(=O)(=O)N3CCOCC3)c2)cc1OC,-4.5%,/,-3.1%,-1.7%,?,/
COc1ccc(/C=C2\SC(=S)N(C(C)C(=O)NC3C=CS(=O)(=O)C3)C2=O)cc1 (configuration not stated),14.5%,/,10.9%,0.8%,16.9µM*,/
Cc1nn(CC(=O)N2CCC(C(N)=O)CC2)c(=O)c2nn(-c3ccccc3)c(C)c12,-3.0%,/,10.3%,2.2%,2.2%,/
O=C(c1ccco1)N1CCN(C(=O)c2cn(-c3ccccc3)nc2-c2ccccc2)CC1,2.8%,/,14.4%,5.5%,6.01µM*,/
Cc1cccc(N2CCN(C(=O)C3CCN(Cc4nc(-c5ccc(Cl)cc5)oc4C)CC3)CC2)c1C,/,/,/,/,-13.4%,/
C/C(=N\Nc1cccc(C(=O)O)c1)c1ccc(Cl)s1,2.82µM*,/,3.16µM*,?,10.7µM*,/
